A number with no mark means an inactive call. Inconclusive results are not listed. A call without a number means that no potency is given here. Active and inactive are the calls of the source. Unless noted, calls follow the shape of the dose curve; as a rule, active = well fitted curve in the direction sought with a large enough effect in the repeat runs; inconclusive = weak or mixed curves; inactive = no such curve, though single readings can be large; an effect the other way counts as inactive or inconclusive.
How the values were obtained:
[1] = target: Thyrotropin receptor (Homo sapiens) (UniProt P16473); test: qHTS assay to identify small molecule agonists of the thyroid stimulating hormone receptor (TSHR) signaling pathway (AID 1224843; calls by dose curve; also: nearly all actives have a fitted effect of over 45% in size)
Thyrotropin receptor (Homo sapiens), sequence (P16473 whole entry, looked up): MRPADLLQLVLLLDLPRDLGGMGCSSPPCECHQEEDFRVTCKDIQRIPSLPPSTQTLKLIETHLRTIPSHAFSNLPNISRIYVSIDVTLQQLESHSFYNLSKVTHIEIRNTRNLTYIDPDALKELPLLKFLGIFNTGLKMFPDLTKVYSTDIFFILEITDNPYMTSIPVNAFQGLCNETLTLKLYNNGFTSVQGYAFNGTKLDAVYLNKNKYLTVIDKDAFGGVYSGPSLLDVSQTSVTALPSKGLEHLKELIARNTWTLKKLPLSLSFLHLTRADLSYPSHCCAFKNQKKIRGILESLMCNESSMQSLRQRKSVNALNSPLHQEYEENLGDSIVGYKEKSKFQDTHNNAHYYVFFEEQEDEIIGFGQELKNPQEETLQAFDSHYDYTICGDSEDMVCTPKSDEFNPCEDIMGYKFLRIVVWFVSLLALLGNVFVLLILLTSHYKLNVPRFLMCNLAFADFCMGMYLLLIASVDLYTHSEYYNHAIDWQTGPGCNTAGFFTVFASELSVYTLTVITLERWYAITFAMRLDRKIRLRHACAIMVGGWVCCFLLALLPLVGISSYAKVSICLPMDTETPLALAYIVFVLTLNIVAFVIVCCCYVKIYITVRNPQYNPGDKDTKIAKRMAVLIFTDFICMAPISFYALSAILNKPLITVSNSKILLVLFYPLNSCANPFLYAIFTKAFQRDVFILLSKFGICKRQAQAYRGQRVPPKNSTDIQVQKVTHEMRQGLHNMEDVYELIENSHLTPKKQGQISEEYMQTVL
In short: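 HEK293 cells stably bearing the thyrotropin receptor were plated at 800 cells/well and challenged with compound (30 min, RT). Accumulated cAMP was quantified via cAMP-d2 competing for cryptate-tagged antibody.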

[2] = qHTS assay to identify small molecule agonists of the hypoxia (HIF-1) signaling pathway - cell viability counter screen (AID 1224844; calls by dose curve; also: nearly all actives have a fitted effect of over 50% in size; also: potency is read from the fitted curve at half-maximal effect)
In short: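 ME-180 HRE-bla cells, 2,000/well, 0.5% dialyzed FBS; 5 hr settle, 17 hr compound at 37C/5% CO2; CCF4-AM reporter read first, then CellTiter-Glo luminescence after 30 min RT.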

[3] = qHTS assay to identify small molecule agonists of H2AX (AID 1224845; active = well fitted activation curve with a large enough effect in the signal ratio in the repeat runs, not every such curve was filed as active; the % refers to the signal ratio)
In short: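 Phospho-H2AX Ser139 measured by HTRF (ex 320 nm; em 665 and 620 nm) after 24 hr antibody incubation. Compounds, 15 concentrations, 0.76% DMSO, were applied to CHO-K1 cells for 3hr at 37C before lysis.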

[4] = qHTS assay to identify small molecule agonists of the hypoxia (HIF-1) signaling pathway (AID 1224846; active = well fitted activation curve with a large enough effect in the signal ratio in the repeat runs, not every such curve was filed as active; the % refers to the signal ratio)
In short: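 Cell line: CellSensor HRE-bla ME-180; 2,000 cells/well; 0.5% dialyzed FBS; 5 h preincubation; DMSO compound pin transfer; 17 h, 37C, 5% CO2; CCF4-AM added; bla FRET signal scored for activation.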

[5] = qHTS assay to identify small molecule agonists of H2AX - cell viability counter screen (AID 1224847; calls by dose curve;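 also: wild-type CHO-K1 cells; top concentration of the series differs between compounds; nearly all actives have a fitted effect of over 30% in size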)
In short: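 After overnight plating of 1000 CHO-K1 cells per well, a 15-concentration compound series was applied for 3 hr at 37C. Luminescence from CellTiter-Glo, read following 30 min at room temperature, reflected cell viability.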

[6] = qHTS assay to identify small molecule antagonists of the estrogen related receptor (ERR) signaling pathway from Tox21 library (AID 1224848); also: nearly all actives have a fitted effect of over 50% in size
In short: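 Reading was by luminescence 30 min after ONE-Glo addition. Before that, ERR cells at 2,000 per well had rested 6 h at 37 C/5% CO2 and then received pin-tooled compounds in DMSO for 18 h at 37 C.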

[7] = qHTS RealTime-Glo MT Cell Viability Assay in HepG2 cells - 24 hour (AID 1224867); also: nearly all actives have a fitted effect of over 50% in size
In short: (§1)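 HepG2 cells were seeded at 600 cells/well together with NanoLuc luciferase and a cell-permeant prosubstrate, preincubated 5 h at 37 C/5% CO2, then pin-dosed with compounds in DMSO. Nonlytic luminescence from viable cells was read at each time point.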

[8] = A CellTox Green Cytotoxicity Assay to monitor cytotoxicity in HEK293 cells - 0 hour (AID 1224869); also: nearly all actives have a fitted effect of over 50% in size
In short: (§2)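 Nonlytic real-time cytotoxicity: HEK293 + CellTox Green reagent plated, 5 h preincubation, pintool compound addition (23 nL in DMSO), 37 C for 40 h, fluorescence measured at successive time points.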

[9] = qHTS RealTime-Glo MT Cell Viability Assay in HepG2 cells - 40 hour (AID 1224870); also: nearly all actives have a fitted effect of over 50% in size
In short: (§3)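 Real-time viability: cells seeded at 600 per well together with NanoLuc and cell-permeant prosubstrate, compounds added after 5 h incubation. Luminescence tracked at 0, 8, 16, 24, 32 and 40 h of exposure.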

[10] = A CellTox Green Cytotoxicity Assay to monitor cytotoxicity in HEK293 cells - 40 hour (AID 1224871); also: nearly all actives have a fitted effect of over 45% in size
In short: as §2

[11] = qHTS RealTime-Glo MT Cell Viability Assay in HEK293 cells - 16 hour (AID 1224872); also: nearly all actives have a fitted effect of over 50% in size; also: potency is read from the fitted curve at half-maximal effect
In short: (§4)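 HEK293 cells were seeded at 600 cells/well together with NanoLuc luciferase and cell-permeant prosubstrate, preincubated 5 h at 37 C/5% CO2, then given compound in DMSO by pintool. Luminescence from viable-cell prosubstrate reduction was read repeatedly over 40 h.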

[12] = A CellTox Green Cytotoxicity Assay to monitor cytotoxicity in HEK293 cells - 24 hour (AID 1224875); also: nearly all actives have a fitted effect of over 45% in size
In short: as §2

[13] = A CellTox Green Cytotoxicity Assay to monitor cytotoxicity in HepG2 cells - 16 hour (AID 1224876); also: nearly all actives have a fitted effect of over 45% in size
In short: (§5)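 Read-out is fluorescence of a cyanine dye excluded from live cells that stains DNA of dead HepG2 cells, with signal proportional to cytotoxicity. Plates were read at 0, 8, 16, 24, 32 and 40 h after compound addition.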

[14] = qHTS RealTime-Glo MT Cell Viability Assay in HepG2 cells - 32 hour (AID 1224877); also: nearly all actives have a fitted effect of over 55% in size
In short: as §1

[15] = A CellTox Green Cytotoxicity Assay to monitor cytotoxicity in HepG2 cells - 24 hour (AID 1224878); also: nearly all actives have a fitted effect of over 45% in size; also: potency is read from the fitted curve at half-maximal effect
In short: as §5

[16] = A CellTox Green Cytotoxicity Assay to monitor cytotoxicity in HepG2 cells - 40 hour (AID 1224879); also: nearly all actives have a fitted effect of over 40% in size; also: potency is read from the fitted curve at half-maximal effect
In short: as §5

[17] = qHTS assay to identify small molecule agonists of the estrogen related receptor (ERR) signaling pathway from Tox21 library (AID 1224849; calls by dose curve; also: nearly all actives have a fitted effect of over 15% in size); details: ERR reporter cell line, ONE-Glo luciferase, 18 h; at 92.4 µM (top of the series) unless noted
In short: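 ERR cells, 6 h pre-incubation 37 C/5% CO2; cpd in DMSO pinned; 18 h 37 C; ONE-Glo added, 30 min RT; luminescence read. Agonist mode, qHTS.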

[18] = qHTS RealTime-Glo MT Cell Viability Assay in HEK293 cells - 32 hour (AID 1224868); also: nearly all actives have a fitted effect of over 50% in size; also: potency is read from the fitted curve at half-maximal effect
In short: as §4

[19] = qHTS RealTime-Glo MT Cell Viability Assay in HepG2 cells - 8 hour (AID 1224873); also: nearly all actives have a fitted effect of over 55% in size
In short: as §3

[20] = qHTS RealTime-Glo MT Cell Viability Assay in HEK293 cells - 40 hour (AID 1224874); details: RealTime-Glo luminescence; max response: hits give low values; also: nearly all actives have a fitted effect of over 50% in size; also: potency is read from the fitted curve at half-maximal effect
In short: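 Cells were seeded together with NanoLuc luciferase and a prosubstrate that viable cells reduce to a luciferase substrate. After a 5 h incubation at 37 C/5% CO2, compounds were added and luminescence was measured repeatedly during 40 h of treatment.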

In the case of CCCCCC#CC(=O)OC, the Potency [1] is reported as “inactive”, the Potency [2] is reported as “inactive” and the Potency [3] is reported as “inactive”. The outcome [4] was “inactive”, the Potency [5] was “inactive” and the Potency [6] was “inactive”. The Potency [7] was “inactive”, the Potency [8] was “inactive” and the Potency [9] was “inactive”. The Potency [10] was “inactive”, the Potency [11] was “inactive” and the Potency [12] was “inactive”. The Potency [13] was “inactive”, the Potency [14] was “inactive” and the Potency [15] was “inactive”. The Potency [16] was “inactive”.

In the case of N#CCc1ccc(Cl)cc1Cl, the Potency [1] is reported as “inactive”, the Potency [2] is reported as “inactive” and the Potency [3] is reported as “inactive”. The outcome [4] was “inactive”, the Potency [5] was “inactive” and the Potency [6] was “inactive”. The activity change, positive = activation [17] was 0.109%, the Potency [7] was “inactive” and the Potency [18] was “inactive”. The Potency [8] was “inactive”, the Potency [9] was “inactive” and the Potency [10] was “inactive”. For the same compound, the Potency [11] was “inactive”, the Potency [19] was “inactive” and the max response [20] was -14.5%. The Potency [12] was “inactive”, the Potency [13] was “inactive” and the Potency [14] was “inactive”. The Potency [15] was “inactive” and the Potency [16] was “inactive”.

In the case of NC(=O)c1ccncc1, the Potency [1] is reported as “inactive”, the Potency [2] is reported as “inactive” and the Potency [3] is reported as “inactive”. The outcome [4] was “inactive”, the Potency [5] was “inactive” and the Potency [6] was “inactive”. For the same compound, the activity change, positive = activation [17] was 6.51%, the Potency [7] was “inactive” and the Potency [18] was “inactive”. The Potency [8] was “inactive”, the Potency [9] was “inactive” and the Potency [10] was “inactive”. For the same compound, the Potency [11] was “inactive”, the Potency [19] was “inactive” and the max response [20] was 6.51%. The Potency [12] was “inactive”, the Potency [13] was “inactive” and the Potency [14] was “inactive”. The Potency [15] was “inactive” and the Potency [16] was “inactive”.

With CCCCCCCC/C=C\CCCCCCCCO the Potency [1] was “inactive”, the Potency [2] was “inactive” and the Potency [3] was “inactive”. The outcome [4] was “inactive”, the Potency [5] was “inactive” and the Potency [6] was “inactive”. For the same compound, the activity change, positive = activation [17] was 4.79%, the Potency [7] was “inactive” and the Potency [18] was “inactive”. For the same compound, the Potency [8] was “inactive”, the Potency [9] was “inactive” and the Potency [10] was “inactive”. The Potency [11] was “inactive”, the Potency [19] was “inactive” and the max response [20] was 15%. For the same compound, the Potency [12] was “inactive”, the Potency [13] was “inactive” and the Potency [14] was “inactive”. The Potency [15] was “inactive” and the Potency [16] was “inactive”.

For C[C@H]1C[C@H](O)c2ccsc2S1(=O)=O, the Potency [1] was “inactive”, the Potency [2] was “inactive” and the Potency [3] was “inactive”. For the same compound, the outcome [4] was “inactive”, the Potency [5] was “inactive” and the Potency [6] was “inactive”. The activity change, positive = activation [17] was 5.62% [at 42.5 µM], the Potency [7] was “inactive” and the Potency [18] was “inactive”. For the same compound, the Potency [8] was “inactive”, the Potency [9] was “inactive” and the Potency [19] was “inactive”. The max response [20] was 2.25%, the Potency [12] was “inactive” and the Potency [13] was “inactive”. The Potency [14] was “inactive”, the Potency [15] was “inactive” and the Potency [16] was “inactive”.

In the case of Cc1c(C)c2c(c(C)c1OC(=O)CCC(=O)OCCO)CC[C@@](C)(CCC[C@H](C)CCC[C@H](C)CCCC(C)C)O2, the Potency [1] is reported as “inactive”, the Potency [2] is reported as “inactive” and the Potency [3] is reported as “inactive”. The outcome [4] was “inactive”, the Potency [5] was “inactive” and the activity change, positive = activation [17] was -48.8% [at 42.5 µM]. The Potency [7] was “inactive”, the Potency [18] was “inactive” and the Potency [9] was “inactive”. The Potency [10] was “inactive”, the Potency [19] was “inactive” and the max response [20] was -18.9%. For the same compound, the Potency [12] was “inactive”, the Potency [13] was “inactive” and the Potency [14] was “inactive”. The Potency [15] was “inactive” and the Potency [16] was “inactive”.

For CN1CCCC(n2nc(Cc3ccc(Cl)cc3)c3ccccc3c2=O)CC1 (centres undefined), the Potency [1] was “inactive”, the Potency [2] was 21.3 µM (active) and the Potency [3] was “inactive”. The outcome [4] was “inactive”, the Potency [5] was “inactive” and the activity change, positive = activation [17] was -15.1% [at 42.5 µM]. For the same compound, the Potency [18] was 9.52 µM (active), the Potency [8] was “inactive” and the Potency [11] was 7.56 µM (active). The Potency [19] was “inactive”, the Potency [20] was 9.52 µM (active) and the Potency [15] was 23.9 µM (active). The Potency [16] was 23.9 µM (active).

— PubChem BioAssay (Tox21)
